Measurements reported in PubChem BioAssay (NCI).
This is part of a sample that, as a whole, favours compounds with a hit. Of some 83,000 tested, about 20% had one in any assay.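 Growth was measured after 48 h exposure to one concentration of compound in 96-well plates. Values under 10 count as active.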 Active and inactive are the calls of the source.

Tested on: HL-60(TB) leukemia
Test: NCI-60 one-dose screen, 48 h (100 = growth as untreated, 0 = no growth, -100 = all killed)
Details: 10 µM unless noted

SMILES | growth
C#C[C@H]1CCCCCC1O (some centres not stated) | 96.1% (inactive)
Nc1ccc(Cl)cn1 | 100% (inactive)
COc1ccc(Nc2nc(-c3cc(O)c(C)c(C)c3O)cs2)cc1 | 7.17% (active)
COc1ccc(-c2c(C#N)cnc(N)c2-c2nc3cc(C)c(C)cc3[nH]2)cc1 | 89.4% (inactive)
Cc1cc(NS(=O)(=O)c2ccc(-c3cnc(C4CC4)o3)cc2)ccc1Cl | 0.815% (active)
c1ccc(CN2C(c3ccccc3)=Nc3ccccc3C2c2c[nH]c3ccccc23)cc1 (configuration not stated) | 19.6% (inactive)
COc1ccc2c(c1)O/C(=C\c1cccc(OCC(=O)Nc3nc(C)c(C)s3)c1)C2=O | -77.3% (active)
COC1=CC(c2ccc[nH]2)=N/C1=C\c1[nH]c(C)c(C(=O)CCC(=O)Oc2ccc3c(c2)CCC2C3CC[C@]3(C)C(=O)CC[C@@H]23)c1C (some centres not stated) | 79.8% (inactive)
Fc1ccc2nc3c(cc2c1)CSc1nnc(-c2ccc[nH]c2=S)n1N3 | 106% (inactive)
COC(=O)[C@@H](C)CNS(=O)(=O)N(c1cc(C(F)(F)F)cc(C(F)(F)F)c1)C1CCN(Cc2ccc(F)cc2)CC1 | 31.3% (inactive)
Cc1c[nH]c(=O)n(Cc2nnc(CCC(=O)c3nc4ccccc4[nH]3)o2)c1=O | -0.434% (active)
CCOP(=O)(CCN1CCN(CCCCCOc2cc3c(cc2OC)C(=O)N2CCC[C@H]2C=N3)CC1)OCC | 10.9% (inactive)
CCCC(=O)Oc1ccc(/C(=C(/CC)Cc2ccccc2)c2ccc(OCCN3CCCC3)cc2)cc1 | 89.2% (inactive)
ClC1c2ccccc2CCc2ccccc21 | 122% (inactive)
COc1ccccc1C(=O)O/N=C(\N)Cc1cccc2ccccc12 | 96.3% (inactive)
COc1ccc(-c2cc(=O)[nH]c3c(OC)c4ccccc4c(OC)c23)cc1 | -19.8% (active)
N/C(=N\O)c1cn(C2OC(CO)C(O)C2O)c2ncnc(N)c12 (configuration not stated) | -43.5% (active)
CC1CCc2c(C(=O)Nc3ncc(Cc4cccc([N+](=O)[O-])c4)s3)csc2C1 (configuration not stated) | -26.3% (active)
CCNCCNc1cc(C2CCCCC2)c(C#N)c2nc3ccccc3n12 | -62.4% (active)
CC1(C)COC(=S)N1 | 80.3% (inactive)
Clc1ccc(SSc2ccc(Cl)cc2)cc1 | 102% (inactive)
Cc1noc(C)c1CSc1ccccc1C(=O)N1CCN(c2cccc(C(F)(F)F)c2)CC1 | 74.4% (inactive)
N[C@H](C(=O)O)[C@@H]1CC(Cl)=NO1 | 34.9% [20 µM] (inactive)
COc1cc(NC(=O)c2cncnc2Nc2ccc3c(ccn3Cc3cccc(F)c3)c2)cc(OC)c1 | 21% (inactive)
COc1cc(C(=O)N/N=C/c2cc3cc(OCc4ccccc4)ccc3nc2OC)cc(OC)c1OC | 98.9% (inactive)
COc1ccc(OC)c([N+](=O)[O-])c1C(=O)CNC(C)=O | 104% (inactive)
CC(=O)N1N=C(c2ccc(Cl)cc2)CC1c1c(C)nn(-c2ccccc2)c1N(C)Cc1ccccc1 (configuration not stated) | 82.4% (inactive)
